High-throughput results: PubChem, several laboratories
Hits are enriched below; roughly 1.3% of the tested compounds scored in any of these assays.
NCOA3 inh: inhibits human SRC3 coactivator; HEK293 GAL4-SRC3 luciferase reporter, luminescence; Q9Y6Q9; inhibition, % at 3.6 µM; 360,000 compounds, 0.17% hits; AID 588352;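 active = inhibition above a per-campaign cutoff, the mean of all compounds plus 3 SD, cut at about 60% in these data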;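 also: higher means less SRC3-driven luciferase light from the GAL4 reporter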
Target sequence (Q9Y6Q9 whole entry, looked up, the tested form may be a part): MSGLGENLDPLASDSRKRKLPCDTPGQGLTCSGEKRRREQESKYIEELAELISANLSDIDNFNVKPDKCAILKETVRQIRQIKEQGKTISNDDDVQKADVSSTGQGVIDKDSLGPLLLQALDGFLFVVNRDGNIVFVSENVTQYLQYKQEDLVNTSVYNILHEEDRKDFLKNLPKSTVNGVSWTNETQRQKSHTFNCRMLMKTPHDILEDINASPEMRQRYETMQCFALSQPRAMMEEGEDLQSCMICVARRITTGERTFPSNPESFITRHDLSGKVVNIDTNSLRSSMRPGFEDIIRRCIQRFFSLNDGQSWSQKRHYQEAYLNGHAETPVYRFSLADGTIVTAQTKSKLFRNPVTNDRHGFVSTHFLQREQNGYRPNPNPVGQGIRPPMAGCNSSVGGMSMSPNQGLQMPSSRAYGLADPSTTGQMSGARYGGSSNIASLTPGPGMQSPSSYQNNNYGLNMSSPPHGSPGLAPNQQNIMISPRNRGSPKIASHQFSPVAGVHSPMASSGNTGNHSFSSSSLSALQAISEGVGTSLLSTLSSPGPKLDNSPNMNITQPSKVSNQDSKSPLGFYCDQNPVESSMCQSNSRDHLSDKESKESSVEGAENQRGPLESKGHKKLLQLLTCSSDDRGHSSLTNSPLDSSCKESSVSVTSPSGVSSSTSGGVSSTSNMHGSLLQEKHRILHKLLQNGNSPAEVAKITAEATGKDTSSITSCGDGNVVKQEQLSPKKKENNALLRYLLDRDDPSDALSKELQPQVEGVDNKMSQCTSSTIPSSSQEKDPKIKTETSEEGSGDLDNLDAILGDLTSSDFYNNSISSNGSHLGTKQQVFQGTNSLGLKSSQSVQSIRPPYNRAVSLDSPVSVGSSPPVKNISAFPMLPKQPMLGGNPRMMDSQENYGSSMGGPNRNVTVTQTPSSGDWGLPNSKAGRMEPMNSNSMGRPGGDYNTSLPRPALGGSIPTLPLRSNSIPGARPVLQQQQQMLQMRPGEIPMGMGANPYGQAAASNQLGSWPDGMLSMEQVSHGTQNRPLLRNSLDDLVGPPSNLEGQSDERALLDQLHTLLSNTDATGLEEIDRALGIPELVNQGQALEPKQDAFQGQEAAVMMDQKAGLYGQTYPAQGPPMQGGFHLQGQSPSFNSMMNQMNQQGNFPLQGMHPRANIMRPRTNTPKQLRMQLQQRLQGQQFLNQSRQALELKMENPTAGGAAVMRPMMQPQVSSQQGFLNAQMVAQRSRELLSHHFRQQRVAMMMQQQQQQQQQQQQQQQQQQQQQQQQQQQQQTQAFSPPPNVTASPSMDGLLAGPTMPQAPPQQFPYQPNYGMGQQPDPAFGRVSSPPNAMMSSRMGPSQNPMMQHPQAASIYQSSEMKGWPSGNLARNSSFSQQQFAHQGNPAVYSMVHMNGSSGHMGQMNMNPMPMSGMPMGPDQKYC
NCOA2 inhibitor: human SRC2 (NCOA2) inhibition; Q15596; inhibition, % at 9 µM; HEK293 GAL4-SRC2 luciferase reporter, luminescence; 370,000 compounds, 0.17% hits;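 active = inhibition above the mean inhibition of all tested compounds plus 3 SD, set per campaign, cut at about 52% in these data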
LRH-1 inv ag: suppresses constitutive activity of human LRH-1. HEK293T StAR-luciferase reporter, LRH-1 transfected, 24 h. inhibition, % at 3.6 µM. O00482. 360,000 compounds, 0.13% hits;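 active = inhibition above the mean inhibition of all tested compounds plus 3 SD, cut at about 73% in these data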
Gli-Sufu block: Gli-Sufu pathway antagonism; Sufu-KO-LIGHT fibroblasts, Gli luciferase reporter luminescence; inhibition, % at 5 µM; 340,000 compounds, 0.74% hits;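 active = inhibition above about 55%, limit read from the data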
COUP-TFII inh: NR2F2 (human) inhibition, primary screen. P24468. HEK293T NGFI-A luciferase reporter, luminescence. inhibition, % at 8.6 µM. 370,000 compounds, 0.7% hits;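 active = inhibition above a per-plate cutoff, mean inhibition of test wells between control levels plus 3 SD, cut at about 38% in these data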;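 also: cells cotransfected with COUP-TFII expression vector driving the NGFI-A reporter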
NCOA1 inh: inhibits human SRC1 coactivator; Q15788; HEK293 GAL4-SRC1 luciferase reporter, luminescence; inhibition, % at 3.6 µM; 360,000 compounds, 0.12% hits; AID 588354;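 active = inhibition above the campaign mean plus 3 SD, with each screening campaign given its own cutoff, cut at about 60% in these data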
Gal4-VP16 ctr: counter-screen for COUP-TFII antagonists: inhibitors of VP16; 2,500 compounds, 25% hits; HEK293 Gal4-VP16 luciferase reporter, luminescence; shares compounds with COUP-TFII inh; inhibition, % at 8.5 µM; AID 687007; in the data active = inhibition above about 13%
COUP-TFII conf: COUP-TFII (NR2F2) inhibition, confirmation assay | shares compounds with COUP-TFII inh | HEK293 NGFI-A luciferase reporter, luminescence | inhibition, % at 8.5 µM | 2,500 compounds, 45% hits | AID 687008;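 active = mean inhibition over three repeats above a set limit taken from the earlier primary screen, cut at about 38% in these data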
A number is an active result.

Results for S=C(NCc1ccccc1)Nc1cccc2cnccc12 ?
NCOA3 inh: inactive; NCOA2 inhibitor: inactive; LRH-1 inv ag: inactive; Gli-Sufu block: 65; COUP-TFII inh: 57; NCOA1 inh: inactive; Gal4-VP16 ctr: inactive; COUP-TFII conf: inactive

How did OC[C@H]1O[C@@H](n2cnc3c(Nc4ccccc4)ncnc32)[C@H](O)[C@@H]1O do in these assays?
NCOA3 inh: inactive; NCOA2 inhibitor: inactive; LRH-1 inv ag: inactive; Gli-Sufu block: inactive; COUP-TFII inh: inactive; NCOA1 inh: inactive

How did CC(C)(C)c1ccc(-c2nnc3sc(-c4ccccn4)nn23)cc1 do in these assays?
NCOA3 inh: inactive; NCOA2 inhibitor: inactive; LRH-1 inv ag: inactive; Gli-Sufu block: inactive; COUP-TFII inh: 41; NCOA1 inh: inactive; Gal4-VP16 ctr: inactive; COUP-TFII conf: 52

How did CCOC(=O)NC[C@@]1(C(=O)OC)CC(=O)N(C)[C@@H]1c1ccccc1 do in these assays?
NCOA2 inhibitor: inactive; COUP-TFII inh: inactive

How did COc1cc2c(cc1OC)C(c1c(Cl)cccc1Cl)=NCC2 do in these assays?
NCOA3 inh: inactive; NCOA2 inhibitor: inactive; LRH-1 inv ag: inactive; COUP-TFII inh: 72; NCOA1 inh: inactive; Gal4-VP16 ctr: inactive; COUP-TFII conf: 58

How did CCn1cc(C(=O)NCc2cccc(F)c2)c(=O)c2cc(F)c(N3CCN(C(=O)c4ccco4)CC3)cc21 do in these assays?
NCOA3 inh: inactive; NCOA2 inhibitor: inactive; LRH-1 inv ag: inactive; Gli-Sufu block: inactive; COUP-TFII inh: 38; NCOA1 inh: inactive; Gal4-VP16 ctr: inactive; COUP-TFII conf: inactive

Results for CN(CCCC(=O)Nc1ccncc1)S(=O)(=O)c1ccc(Cl)cc1 ?
NCOA3 inh: inactive; NCOA2 inhibitor: inactive; LRH-1 inv ag: inactive; Gli-Sufu block: inactive; COUP-TFII inh: 52; NCOA1 inh: inactive; Gal4-VP16 ctr: inactive; COUP-TFII conf: inactive

Results for CC1C/C(=C/c2ccncc2)C(=O)/C(=C/c2ccncc2)C1 (stereo unspecified) ?
NCOA3 inh: inactive; NCOA2 inhibitor: 74; LRH-1 inv ag: inactive; Gli-Sufu block: inactive; COUP-TFII inh: 87; NCOA1 inh: inactive; Gal4-VP16 ctr: 82; COUP-TFII conf: 97

How did COc1ccc(OC)c(CN2C(=O)COc3ccccc3C2c2nnnn2C2CCCC2)c1 (stereo unspecified) do in these assays?
NCOA2 inhibitor: inactive; COUP-TFII inh: inactive

How did Cc1cccc(CSC(=N)N)c1 do in these assays?
NCOA3 inh: inactive; NCOA2 inhibitor: inactive; LRH-1 inv ag: inactive; Gli-Sufu block: inactive; COUP-TFII inh: inactive; NCOA1 inh: inactive

Results for O=C(Nc1nncs1)c1cc2c(s1)CCC2 ?
NCOA3 inh: inactive; NCOA2 inhibitor: inactive; LRH-1 inv ag: inactive; Gli-Sufu block: inactive; COUP-TFII inh: inactive; NCOA1 inh: inactive

Results for NC(=O)c1ccc(Br)c(S(=O)(=O)N2CCCCC2)c1 ?
NCOA3 inh: inactive; NCOA2 inhibitor: inactive; LRH-1 inv ag: inactive; Gli-Sufu block: inactive; COUP-TFII inh: inactive; NCOA1 inh: inactive

How did O=C(Nc1ccc(S(=O)(=O)N2CCCC2)cc1)c1ccc(CN2CCOCC2)cc1 do in these assays?
NCOA3 inh: inactive; NCOA2 inhibitor: inactive; LRH-1 inv ag: inactive; Gli-Sufu block: inactive; COUP-TFII inh: 63; NCOA1 inh: inactive; Gal4-VP16 ctr: inactive; COUP-TFII conf: 48

Results for Cc1ccc(NC(=S)NNC(=O)CSc2nnc(SCc3cccc4ccccc34)s2)cc1 ?
NCOA2 inhibitor: inactive; COUP-TFII inh: inactive

What do the screens show for `CCCCCCCCCCCCCCCCn1cc[n+](C)c1`?
NCOA3 inh: inactive; NCOA2 inhibitor: inactive; LRH-1 inv ag: inactive; Gli-Sufu block: 82; COUP-TFII inh: 47; NCOA1 inh: inactive; Gal4-VP16 ctr: inactive; COUP-TFII conf: 49

How did CC(=O)Nc1ccc(Nc2ncnc3c2cnn3-c2ccccc2)cc1 do in these assays?
NCOA3 inh: inactive; NCOA2 inhibitor: inactive; LRH-1 inv ag: inactive; Gli-Sufu block: inactive; COUP-TFII inh: inactive; NCOA1 inh: inactive

Results for O=C(N/N=C/c1ccc([N+](=O)[O-])s1)c1ccccc1 ?
NCOA3 inh: inactive; NCOA2 inhibitor: inactive; LRH-1 inv ag: inactive; Gli-Sufu block: inactive; COUP-TFII inh: 38; NCOA1 inh: inactive; Gal4-VP16 ctr: 31; COUP-TFII conf: inactive

Results for Brc1ccc(-c2csc3[n+]2CCCCC3)cc1 ?
NCOA3 inh: inactive; NCOA2 inhibitor: inactive; LRH-1 inv ag: inactive; Gli-Sufu block: inactive; COUP-TFII inh: inactive; NCOA1 inh: inactive

How did FC(F)(F)c1ccccc1C(C#Cc1ccccc1)NCc1ccc2c(c1)OCO2 (stereo unspecified) do in these assays?
NCOA2 inhibitor: inactive; COUP-TFII inh: inactive

How did O=C(COC(=O)CCc1c[nH]c2ccccc12)Nc1ccccc1 do in these assays?
NCOA3 inh: inactive; NCOA2 inhibitor: inactive; LRH-1 inv ag: inactive; Gli-Sufu block: inactive; COUP-TFII inh: 63; NCOA1 inh: inactive; Gal4-VP16 ctr: inactive; COUP-TFII conf: inactive

Results for O=C(NC(Nc1nc2ccc([N+](=O)[O-])cc2s1)(C(F)(F)F)C(F)(F)F)c1ccccc1Cl ?
NCOA3 inh: 74; NCOA2 inhibitor: inactive; LRH-1 inv ag: 98; Gli-Sufu block: 93; COUP-TFII inh: 75; NCOA1 inh: 73; Gal4-VP16 ctr: 18; COUP-TFII conf: 74

How did C#CCNC(=O)C[C@@H]1C[C@@](CCC(=O)OCC)(C(=O)OCC)C2=CCCCN2C1=O do in these assays?
NCOA2 inhibitor: inactive; COUP-TFII inh: inactive

What do the screens show for `CCCCCCCCN1CN2Cc3ccc(C)cc3C2CS1(=O)=O` (stereo unspecified)?
NCOA2 inhibitor: inactive; COUP-TFII inh: inactive

How did COc1ccc(-c2cccc3[nH]c4c(c23)CCN2C(=O)[C@H]3[C@H](C)ON(C)[C@H]3C[C@@H]42)cc1 do in these assays?
NCOA2 inhibitor: inactive; COUP-TFII inh: inactive

What do the screens show for `CC(C)(C)[C@H]1C=C(C(=O)Nc2ccccc2)O[C@@H](OCCCCO)C1`?
NCOA3 inh: inactive; NCOA2 inhibitor: inactive; LRH-1 inv ag: inactive; Gli-Sufu block: inactive; COUP-TFII inh: 63; NCOA1 inh: inactive; Gal4-VP16 ctr: inactive; COUP-TFII conf: inactive

What do the screens show for `O=C(Nc1nccs1)c1cc2c(s1)CCCCC2`?
NCOA3 inh: inactive; NCOA2 inhibitor: 58; LRH-1 inv ag: inactive; Gli-Sufu block: inactive; COUP-TFII inh: 42; NCOA1 inh: inactive; Gal4-VP16 ctr: inactive; COUP-TFII conf: inactive

How did CCCNC(=O)c1cn(CC)c2cc(N3CCN(C(=O)c4ccco4)CC3)c(F)cc2c1=O do in these assays?
NCOA3 inh: inactive; NCOA2 inhibitor: inactive; LRH-1 inv ag: inactive; Gli-Sufu block: inactive; COUP-TFII inh: inactive; NCOA1 inh: inactive

What do the screens show for `O=C(Cc1ccc(Cl)cc1)Nc1ccncc1`?
NCOA3 inh: inactive; NCOA2 inhibitor: inactive; LRH-1 inv ag: inactive; Gli-Sufu block: inactive; COUP-TFII inh: 40; NCOA1 inh: inactive; Gal4-VP16 ctr: inactive; COUP-TFII conf: inactive
